# Laboratory results from PubChem BioAssay.
# Active and inactive are the calls of the source.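 How the source made its calls, unless noted: active means visual image review flags a hit and inhibition of aggregation exceeds 20%; inconclusive means visual hit but inhibition at or below 20%; inactive means no hit on visual image review.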
# Experiments:
# [1] = inhibitors of TNFa-induced NFkB p65 translocation, primary screen, imaging, HUVEC, MLSMR starter and 10KST1 sets (AID 438;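 active means inhibition above 20% together with a positive visual image hit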;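 further: compound added about 3h40 before a 20 min TNFalpha stimulation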;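 on inhibition: signal is the nuclear over cytoplasmic p65 intensity ratio per well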); details: HUVEC TNFa-induced p65 nuclear translocation; cell count: measured here: nuclei count (cytotoxicity indicator), at 2.08 µM; inhibition: at 2 µM, stronger effect = higher value, 0% TNFa-plus-vehicle, 100% no-TNFa wells
# [2] = reduction of polyQ htt aggregates in cells – imaging, exon1htt(103Q)mCFP cells, high-content imaging, primary screen (AID 483); details: exon1htt(103Q)mCFP cell line, aggregate imaging, at 2 µM; inhibition of aggregation: stronger effect = higher value; nuclei count: measured here: cell count, toxicity;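 further: compound exposure lasted 3 days before fixation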;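 on nuclei count: percent of the per-plate median nuclei count of sample wells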
# [3] = endothelial E-selectin expression blockers – imaging, HUVEC, immunofluorescence, MLSMR starter and 10KST1 sets, primary screen (AID 487;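 active means visually confirmed hit in the image check and inhibition above 20%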;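 on inhibition: signal is fraction of cell area covered by stained E-selectin grains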;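 on nuclei count: 100% = median nuclei count of all wells on the same plate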); details: HUVEC TNFalpha-induced E-selectin immunofluorescence imaging, at 2 µM; inhibition: stronger effect = higher value; nuclei count: measured here: cell number, toxicity
# [4] = biological target: Voltage-gated potassium channel subunit beta-2 (Rattus norvegicus) (UniProt P62483); assay: inhibitors of rat Kvbeta2 reductase activity – biochemical, NADPH fluorescence, primary screen (AID 622;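 active means fluorescence slope higher than the sample average by over 3 SD, cut at about -0.22 in these data, passing the limit was not always enough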;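 further: slope of raw intensity against log time taken from 70 to 1610 s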); details: recombinant KvBeta, 4-cyanobenzaldehyde reduction, at 10 µM, stronger effect = higher value
# Sequence of Voltage-gated potassium channel subunit beta-2 (Rattus norvegicus) (P62483 whole entry, looked up): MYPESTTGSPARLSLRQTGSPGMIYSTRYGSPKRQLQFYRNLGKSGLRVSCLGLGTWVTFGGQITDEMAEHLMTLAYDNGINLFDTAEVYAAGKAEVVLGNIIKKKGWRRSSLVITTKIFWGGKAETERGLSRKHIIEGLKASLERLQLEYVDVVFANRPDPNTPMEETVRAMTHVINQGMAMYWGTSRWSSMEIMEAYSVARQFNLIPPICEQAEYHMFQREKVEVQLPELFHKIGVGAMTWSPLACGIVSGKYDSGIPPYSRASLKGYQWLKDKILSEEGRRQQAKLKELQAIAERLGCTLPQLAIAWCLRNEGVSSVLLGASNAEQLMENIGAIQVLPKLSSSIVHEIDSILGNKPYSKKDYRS
# [5] = biological target: Voltage-gated potassium channel subunit beta-2 (Rattus norvegicus) (UniProt P62483); assay: enhancers of rat Kvbeta2 NADPH turnover – biochemical, NADPH fluorescence, primary screen (AID 623;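 active means NADPH fluorescence slope more negative than the mean of all samples by about 3 SD, 99.7% confidence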;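 further: fluorescence intensity change per second fitted from 20 to 320 s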); details: Recombinant KvBeta, NADPH fluorescence decrease slope, 10 min; at 10 µM; stronger effect = lower value
# [6] = biological target: Alpha-2C adrenergic receptor (Homo sapiens) (UniProt P18825); assay: compounds altering alpha2C-coupled GIRK flux – cell-based, HEK293 alpha2C/GIRK1/2, thallium flux, primary screen (AID 624;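 active means fluorescence slope after compound addition differing from the mean of all screened samples at 99.7% confidence, in either direction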;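 further: slope of fluorescence ratio to pre-addition baseline per second over 15 to 24 s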); details: thallium flux BTC fluorescence, at 10 µM, actives lie on both sides
# Sequence of Alpha-2C adrenergic receptor (Homo sapiens) (P18825 whole entry, looked up): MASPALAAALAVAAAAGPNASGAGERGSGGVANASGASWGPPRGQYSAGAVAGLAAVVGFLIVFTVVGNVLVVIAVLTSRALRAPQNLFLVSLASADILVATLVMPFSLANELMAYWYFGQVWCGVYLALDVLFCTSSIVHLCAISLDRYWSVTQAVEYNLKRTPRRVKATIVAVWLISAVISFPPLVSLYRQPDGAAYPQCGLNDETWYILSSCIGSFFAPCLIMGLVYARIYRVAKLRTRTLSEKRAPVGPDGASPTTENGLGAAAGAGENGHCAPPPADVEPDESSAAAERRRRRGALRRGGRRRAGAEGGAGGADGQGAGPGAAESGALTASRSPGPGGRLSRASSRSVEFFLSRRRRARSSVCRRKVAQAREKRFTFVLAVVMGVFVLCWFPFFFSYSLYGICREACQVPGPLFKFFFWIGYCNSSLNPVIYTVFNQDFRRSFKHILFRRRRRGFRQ
# [7] = blockers of RIG-like receptor reporter activation – cell-based, Sendai virus stimulus, luciferase, 10K MLSCN set, TLR/RLR signaling modifier project, primary screen (AID 602276;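 active means inhibition at or above 50% at 10 µM; inactive means inhibition below 50%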;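 further: firefly luciferase from ISG56 promoter only with Renilla not read in this screen; 0% = Sendai virus plus DMSO and 100% = medium plus DMSO without virus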); details: HEK293 RL24 IRF3 luciferase reporter, at 10 µM, stronger effect = higher value
# [8] = TLR3 IRF3 reporter activation blockers – cell-based, poly I:C stimulus, luciferase, 10K MLSCN set, primary screen (AID 602277;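 active means inhibition of the reporter signal at or above 50%; inactive means inhibition below 50%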); details: HEK293-TLR3 RL24 IRF3 luciferase reporter, at 10 µM, stronger effect = higher value
Compound,cell count [1],inhibition [1],inhibition of aggregation [2],nuclei count [2],inhibition [3],nuclei count [3],fluorescence slope [4],NADPH fluorescence slope [5],slope [6],inhibition [7],inhibition [8]
CCN1CCCC1CNC(=O)CS(=O)(=O)Cc1nc(-c2ccccc2C)oc1C (configuration not stated),834,-0.6% (inactive),3.2% (inactive),104%,-87.9% (inactive),126%,-0.511 (inactive),-3e-05 (inactive),0.00452 (inactive),5.3% (inactive),46.5% (inactive)
COc1ccc(CCNC(=O)c2ccc(N3CCCC3=O)cc2)cc1OC,472,-19% (inactive),43.9% (active),62.2%,-26% (inactive),89.1%,-0.453 (inactive),-0.000105 (inactive),0.00604 (inactive),8.09% (inactive),20.6% (inactive)
CCOC(=O)C1CCN(C(=O)COc2ccc(Cl)cc2Cl)CC1,705,-5.1% (inactive),8% (inactive),103%,4.3% (inactive),104%,-0.613 (inactive),-1.6e-05 (inactive),0.00593 (inactive),3.61% (inactive),14.2% (inactive)
COc1ccc(-c2noc(-c3ccccc3C(=O)Nc3cccnc3)n2)cc1OC,395,-5.7% (inactive),-13.9% (inactive),103%,-57.8% (inactive),115%,-0.458 (inactive),-3.1e-05 (inactive),0.00579 (inactive),1.54% (inactive),0.376% (inactive)
CCOc1cc(S(=O)(=O)NCc2ccc3c(c2)OCO3)ccc1F,266,1.8% (inactive),-4.1% (inactive),98.6%,-32.5% (inactive),103%,-0.407 (inactive),-3.8e-05 (inactive),0.00471 (inactive),15.3% (inactive),9.83% (inactive)
Cc1ccc(S(=O)(=O)NCCN2CCOCC2)cc1C,408,-14.3% (inactive),21.7% (inactive),92.2%,31.4% (inactive),86.3%,-0.611 (inactive),1.4e-07 (inactive),0.00599 (inactive),13.7% (inactive),26.5% (inactive)
CCOC(=O)C(NC(=O)c1ccccc1)(Nc1cc(C)on1)C(F)(F)F (configuration not stated),379,2.6% (inactive),-4.6% (inactive),101%,0.6% (inactive),88.4%,-0.494 (inactive),-1.9e-05 (inactive),0.00554 (inactive),14.5% (inactive),24.7% (inactive)
